About 83,000 compounds went through this panel and 20% of them were active in at least one assay; those are over-represented in the sample as a whole.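 Interpretation: 100, growth as untreated; towards 0, rising growth inhibition; 0, no net growth; 0 to -100, cell death. Compounds scoring below 10 were considered active.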 Values without a mark were called inactive. Active and inactive are the calls of the source.

Experimental findings from PubChem BioAssay (NCI) are described below.

This assay deals with HOP-62 NSCLC. In words: NCI-60 one-dose screen, 48 h (100 = growth as untreated, 0 = no growth, -100 = all killed). The following applies: 10 µM unless noted. As for the experimental part: Growth inhibition of the HOP-62 human Non-Small Cell Lung tumor cell line is measured as a screen for anti-cancer activity. Cells are grown in 96 well plates and exposed to the test compound for 48 hours. Compounds are tested at a single concentration, which is 10^-5 M for most compounds. The reported endpoint is percent growth (GI% or GIPRCNT), where numbers from 0 - 100% represent growth inhibition, and numbers from -100% - 0 represent cell death. For example, a value of 40 represents 60% growth inhibition. A value of 0 means no net growth occurred over the course of the experiment. A value of -40 indicates 40% of cells at the beginning of the experiment died by the end of the experiment. A value of -100 means all cells are dead at the end of the experiment.
NCI-60 Human Tumor Cell Lines Screen was performed using the standard one-dose NCI protocol, which is described in more detail at https://dtp.cancer.gov/discovery_development/nci-60/default.htm.
Compounds with GIPRCNT values below 10 were considered active. Activity score was based on GIPRCNT using the following formula: […]
Score is 0 for GIPRCNT values of 100 or above, 50 for GIPRCNT values of 0, and 100 for GIPRCNT values of -100.
As to `Cc1ccc(-c2c(Br)c(OC(=O)CO[C@@H]3C[C@H](C)CC[C@H]3C(C)C)c(-c3ccc(C)cc3C)c(Br)c2OC(=O)CO[C@H]2C[C@@H](C)CC[C@@H]2C(C)C)c(C)c1`, the growth is 94.5%.

For `O=S(=O)(NCCCNc1nccc(-c2c(-c3ccc(F)c(O)c3)nc3sccn23)n1)c1ccc(F)cc1`, the growth is 19.9%.

With `CC(C)CCSc1nc(NNC(N)=O)c(C#N)c(-c2ccccc2)n1`, the growth was 105%.

Take `C=C(C)[C@@H]1CC[C@]2(C=O)CC[C@]3(C)[C@H](CC[C@@H]4[C@@]5(C)CCCNC(C)(C)[C@@H]5CC[C@]43C)[C@@H]12`: the growth was 94.5%.

Regarding `Cc1cc(C)c(C=O)c(C)c1`, the growth is 72.4%.

As for `C#CC(=O)Nc1cccc2c1cc(C)n2-c1nc2c(c(NCc3ccccc3)n1)CCCC2`, the growth was -46.8% (active).

In the case of `COc1ccc(-c2cnc(N)nc2-c2ccc(OC)cc2O)cc1`, the growth was 110%.

On to `O=C1NC(=S)NC(=O)C1=Cc1cccc(C=C2C(=O)NC(=S)NC2=O)c1`, for which the growth was 104%.

Take `O=S(=O)(c1ccccc1)N1CCCc2ccccc21`: the growth is 94.2%.

As to `NC(=O)c1cccc(-c2cc(C(N)=O)ccc2Cl)c1`, the growth is 35.9%.

Consider `COc1ccc(-c2nc(SCC(C)C)nc(N/N=C(/C)c3ccc(OC)c(OC)c3)c2C#N)cc1`, for which the growth is 86.9%.

Consider `Cc1ccccc1-c1cc(Cc2ccc(F)cc2)c(=O)[nH]n1`, for which the growth was 95%.

On to `O=C(CSc1nc2sc3c(c2c(=O)n1Cc1ccccc1)CCCC3)N1CCN(c2ccccc2)CC1`, for which the growth is 88.3%.

In the case of `CCCCCCC/C=C/[C@H]1O[C@]2(O)C(=O)C=C3C[C@@H](O[C@@H]4O[C@H](CO)[C@@H](O)C(O)[C@@H]4O)C[C@@H]3[C@H]2C=C1C` (stereo not given in full), the growth was 1.36% (active).

For the compound `CN(Cc1ccccc1)c1nc(Cl)c(C2CC(c3ccc(Cl)cc3)=Cc3[nH][nH]c(=O)c32)s1` (stereo not given), the growth was 101%.

As to `COc1cc2nc(-c3ccc(C(F)(F)F)cc3)cc(OCCN3CCC(O)CC3)c2cc1OC`, the growth is 67.8%.

Consider `C(=C\c1n(Cc2ccc3ccccc3c2)c(-c2ccccc2)c(-c2ccccc2)[n+]1Cc1ccc2ccccc2c1)/c1ccccc1`, for which the growth is -84.5% (active).

With `S=c1[nH]cccc1-c1nnc2n1Nc1nc3ccc(Cl)cc3cc1CS2`, the growth is 108%.

Turning to `Cc1ccc2[nH]c(=S)n(-c3ccc(S(=O)(=O)Nc4ccc(Cl)nn4)cc3)c(=O)c2c1`, the growth is 104%.

Take `FC(F)(F)c1cccc(Nc2ccccc2)c1`: the growth is 105%.

For `Fc1ccc(-n2cc(COc3ncnc4sc5c(c34)CCCC5)nn2)cc1Cl`, the growth was 96.3%.

Consider `Clc1nc(Cl)c2ncn(CC3(Cn4cnc5c(Cl)nc(Cl)nc54)COC3)c2n1`, for which the growth was -82.3% (active).

Turning to `CC1(C)NCCC[C@]2(C)[C@H]3CC=C4[C@@H]5C[C@@](C)(CO)CC[C@]5(C)CC[C@@]4(C)[C@]3(C)CC[C@@H]12`, the growth was 88.8%.

`c1ccc(-c2nn(-c3ccccc3)[n+](-c3cccc4ccccc34)n2)cc1`: the growth was 41.7%.

With `O=C1CCC(NC(=S)Nc2ccccc2)N1` (stereo not given), the growth is 109%.

Turning to `COc1ccccc1/C=C1\Oc2cc(OCCCN3CCCC3)ccc2C1=O`, the growth is 88.5%.

As for `COc1ccc(Nn2c(SCC(=O)Nc3nc(-c4ccc(Cl)cc4)cs3)nc(C)c2C)cc1`, the growth is 100%.

Take `COc1cc(/C=N/NC(=O)c2ccccc2Nc2cccc(C(F)(F)F)c2)ccc1O`: the growth is 93.4%.

On to `CN1C(=O)N(C)C2NC(N/N=C/c3ccccc3)=NC21` (stereo not given), for which the growth was 94.5%.

For the compound `O=C(CNCCO)Nc1ccc2ncnc(Nc3ccc(OCc4cccc(F)c4)c(Cl)c3)c2c1`, the growth was 87%.

`O=C(CCN1CCCC1)Nc1ccc2c(NCc3ccc(F)cc3)c3ccccc3nc2c1`: the growth is -1.6% (active).

In the case of `COc1cc(/C=C/C(=O)c2c(C)oc3nc[nH]c(=O)c23)ccc1O`, the growth is 93.9%.

In the case of `COc1cc2oc(-c3cccc(C(=O)Nc4ccc(Cl)cc4)c3)cc(=O)c2c(OC)c1OC`, the growth was 12.8%.

In the case of `CN1CCCC1=Nc1ccccc1`, the growth was 103%.

For `C/C(=C(/c1ccccc1)c1ccc(OCC(O)CNCCN2CCOCC2)cc1)c1ccccc1` (stereo not given), the growth was 54.9%.

Regarding `O=[N+]([O-])c1cccc(-c2nc(-c3ccc(Cl)cc3Cl)cn2-c2ccccc2)c1`, the growth was -75.4% (active).

As for `FC(F)(F)Oc1cccc(-c2cc(NCCCCCCNc3cc(-c4cccc(OC(F)(F)F)c4)nc4ccc(N5CCCC5)cc34)c3cc(N4CCCC4)ccc3n2)c1`, the growth was -14% (active).

With `COc1ccc(-c2c[nH]c(C(=O)O)c2-c2cc(OC)c3c(c2OC)OCO3)cc1`, the growth is 95.6%.

Consider `O=C(N/N=C/c1cccnc1)c1ccccc1Nc1cccc(C(F)(F)F)c1`, for which the growth was 77.5%.

On to `COc1ccc(C(=O)c2cc3c(N)c(C(=O)Nc4ccc(Cl)cc4)sc3nc2C)cc1`, for which the growth was 37.5%.
